According to PubChem BioAssay (EPA / NIEHS):
Results filed as inconclusive are left out. Activity calls are given as the source filed them. Rule for the calls: active = hit-call score of the fitted dose curve at least 0.9, where 1 is the maximum; inconclusive = response in the unintended direction; inactive = score below 0.9.

Assay: ACEA_ER_80hr: ACEA Biosciences xCELLigence Real-Time Cell Analysis on Estrogen Receptor Agonism for Proliferation (AID 2282667)
Settings: T47D proliferation, impedance (xCELLigence), 80 h
How it was run: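 Cell-growth kinetics were measured by impedance in T47D cells treated continuously with compound (top 100 uM final, 1:4 steps, 8 points). Activity at 80 h was scored as signal gain over the DMSO baseline.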

| SMILES | outcome | AC50 |
| --- | --- | --- |
| CCCCC(CC)COC(=O)COc1ccc(Cl)cc1C (configuration not stated) | inactive |  |
| O=C1OC2(c3ccc(O)cc3Oc3cc(O)ccc32)c2ccccc21 | inactive |  |
| COc1ccc(N)c(C)c1 |  | 43.5 µM (active) |
| CCCO | inactive |  |
| c1ccc(Cc2ccccc2)cc1 | inactive |  |
| Cc1cc(N)n(-c2ccccc2)n1 | inactive |  |
| c1ccc2c(c1)-c1ccc3ccc4cccc5cc-2c1c3c45 | inactive |  |
